“And” between values parts separate entries of the source, which are not always exact repeats. Equal values may be shown once. Among all 5,500 compounds or so, about 2,000 (36%) were called active. Not shown: some 18% with an inconclusive outcome. Cut-off read from the data, not from the text of the source: active = normalized growth mostly below about 0.91 (no sharp cut-off); inconclusive = no clear call, values can overlap the other calls; inactive = mostly above about 0.92. Some of the results follow.
Experiment: chemical genetic growth profiling, strain panel (AID 1159580);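 note: tested at 20 µM; growth read once vehicle control cultures reached saturation at 30 °C; 1 = growth at the plate median or of vehicle wells; lower values mean less growth of the strain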
Details: S. cerevisiae deletion strains, growth OD

Measured: normalized growth

COc1cc(CNC(=O)CCCC/C=C/C(C)C)ccc1O
inactive: locus YAL013W, strain DEP1, stronger effect = lower value 1.01 | locus YAL021C, strain ccr4, stronger effect = lower value 0.971 | locus YAL026C, strain drs2, stronger effect = lower value 0.994 | locus YAL030W, strain snc1, stronger effect = lower value 0.987 | locus YBL061C, strain skt5, stronger effect = lower value 0.99 | locus YBR009C, strain hhf1, stronger effect = lower value 0.951 | locus YBR021W, strain FUR4, stronger effect = lower value 0.978 | locus YBR023C, strain chs3, stronger effect = lower value 0.975 | locus YBR171W, strain sec66, stronger effect = lower value 0.979 | locus YBR229C, strain ROT2, stronger effect = lower value 0.994 | locus YBR231C, strain swc5, stronger effect = lower value 0.981 | locus YBR279W, strain paf1, stronger effect = lower value 0.983 | locus YCL011C, strain gbp2, stronger effect = lower value 0.979 | locus YCL016C, strain dcc1, stronger effect = lower value 0.989 | locus YCL029C, strain bik1, stronger effect = lower value 0.988 | locus YCL069W, strain vba3, stronger effect = lower value 0.992 | locus YCR088W, strain abp1, stronger effect = lower value 0.964 | locus YDL005C, strain med2, stronger effect = lower value 0.965 | locus YDL035C, strain GPR1, stronger effect = lower value 0.972 | locus YDL040C, strain nat1, stronger effect = lower value 0.997 | locus YDL074C, strain BRE1, stronger effect = lower value 0.979 | locus YDL101C, strain DUN1, stronger effect = lower value 1.01 | locus YDL134C, strain PPH21, stronger effect = lower value 1 | locus YDL185W, strain tfp1, stronger effect = lower value 0.986 | locus YDL192W, strain arf1, stronger effect = lower value 0.989 | locus YDR001C, strain nth1, stronger effect = lower value 0.997 | locus YDR069C, strain doa4, stronger effect = lower value 0.981 | locus YDR101C, strain arx1, stronger effect = lower value 0.969 | locus YDR137W, strain rgp1, stronger effect = lower value 0.997 | locus YDR159W, strain sac3, stronger effect = lower value 0.999 | locus YDR162C, strain NBP2, stronger effect = lower value 1.04 | locus YDR195W, strain ref2 0.959 | locus YDR297W, strain sur2, stronger effect = lower value 0.973 | locus YDR318W, strain mcm21, stronger effect = lower value 1 | locus YDR334W, strain swr1, stronger effect = lower value 0.998 | locus YDR335W, strain msn5, stronger effect = lower value 0.968 | locus YDR388W, stronger effect = lower value 0.99 | locus YDR392W, strain spt3, stronger effect = lower value 0.956 | locus YDR502C, strain sam2, stronger effect = lower value 0.961 | locus YEL003W, strain gim4, stronger effect = lower value 0.984 | locus YEL037C, strain rad23, stronger effect = lower value 0.99 | locus YEL061C, strain CIN8 (second series), stronger effect = lower value 0.983 | locus YEL061C, strain CIN8, stronger effect = lower value 1.01 | locus YER015W, strain faa2, stronger effect = lower value 1 | locus YER016W, strain bim1, stronger effect = lower value 1.01 | locus YER110C, stronger effect = lower value 0.969 | locus YER111C, strain swi4, stronger effect = lower value 0.991 | locus YER155C, strain BEM2 (second series), stronger effect = lower value 0.953 | locus YER155C, strain BEM2, stronger effect = lower value 0.994 | locus YER167W, strain BCK2, stronger effect = lower value 1.01 | locus YFR010W, strain ubp6, stronger effect = lower value 0.973 | locus YGL078C, strain dbp3, stronger effect = lower value 0.974 | locus YGL086W, strain mad1, stronger effect = lower value 0.996 | locus YGL167C, strain pmr1, stronger effect = lower value 0.988 | locus YGL173C, strain kem1, stronger effect = lower value 0.978 | locus YGL227W, strain vid30, stronger effect = lower value 0.975 | locus YGL240W, strain doc1, stronger effect = lower value 0.975 | locus YGL248W, strain PDE1, stronger effect = lower value 1.02 | locus YGL253W, strain hxk2, stronger effect = lower value 0.987 | locus YGR135W, strain pre9, stronger effect = lower value 0.991 | locus YGR252W, strain gcn5, stronger effect = lower value 0.898 | locus YHR013C, strain ard1, stronger effect = lower value 0.999 | locus YHR027C, strain rpn1, stronger effect = lower value 0.984 | locus YHR030C, strain SLT2, stronger effect = lower value 1.02 and 0.997 | locus YHR079C, strain IRE1 (second series), stronger effect = lower value 1 | locus YHR079C, strain IRE1, stronger effect = lower value 0.989 | locus YHR094C, strain hxt1, stronger effect = lower value 0.981 | locus YHR129C, strain ARP1, stronger effect = lower value 1.02 | locus YHR142W, strain chs7, stronger effect = lower value 0.998 | locus YHR200W, strain rpn10, stronger effect = lower value 1.01 | locus YIL066C, strain RNR3, stronger effect = lower value 1.01 | locus YIL073C, strain SPO22, stronger effect = lower value 0.972 | locus YIL125W, strain kgd1, stronger effect = lower value 0.993 | locus YIR030C, strain dcg1, stronger effect = lower value 0.986 | locus YJL092W, strain hpr5, stronger effect = lower value 0.99 | locus YJL095W, strain BCK1 (second series), stronger effect = lower value 0.986 | locus YJL095W, strain BCK1, stronger effect = lower value 1.05 and 0.999 | locus YJL115W, strain asf1, stronger effect = lower value 0.979 | locus YJL129C, strain trk1, stronger effect = lower value 0.955 | locus YJL134W, strain LCB3, stronger effect = lower value 1.01 | locus YJL154C, strain vps35, stronger effect = lower value 0.98 | locus YJL164C, strain tpk1, stronger effect = lower value 0.994 | locus YJL166W, strain qcr8, stronger effect = lower value 0.973 | locus YJL168C, strain set2, stronger effect = lower value 0.981 | locus YJL187C, strain SWE1 (second series), stronger effect = lower value 1.01 | locus YJL187C, strain SWE1, stronger effect = lower value 0.994
